# Laboratory results as given in article PMC7862700, “An all-to-all approach to the identification of sequence-specific readers for epigenetic DNA modifications on cytosine”.
# What was measured:
# Assay in all cases: DAPPL (digital affinity profiling via proximity ligation, sequencing); 10 mM Tris-HCl pH 7.5, 50 mM NaCl, 1 mM DTT, 4% glycerol, room temperature, 30 min; GST-TFs on glutathione beads, 16-mer random dsDNA library, 0.1% formaldehyde crosslink after washing; high values mean tight binding
# Settings in all cases: protein: recombinant; tags: N-terminal GST; dsDNA, one strand shown
# ERF = target: T1, ERF (Homo sapiens, UniProt P50548 1-548)
# T1 sequence: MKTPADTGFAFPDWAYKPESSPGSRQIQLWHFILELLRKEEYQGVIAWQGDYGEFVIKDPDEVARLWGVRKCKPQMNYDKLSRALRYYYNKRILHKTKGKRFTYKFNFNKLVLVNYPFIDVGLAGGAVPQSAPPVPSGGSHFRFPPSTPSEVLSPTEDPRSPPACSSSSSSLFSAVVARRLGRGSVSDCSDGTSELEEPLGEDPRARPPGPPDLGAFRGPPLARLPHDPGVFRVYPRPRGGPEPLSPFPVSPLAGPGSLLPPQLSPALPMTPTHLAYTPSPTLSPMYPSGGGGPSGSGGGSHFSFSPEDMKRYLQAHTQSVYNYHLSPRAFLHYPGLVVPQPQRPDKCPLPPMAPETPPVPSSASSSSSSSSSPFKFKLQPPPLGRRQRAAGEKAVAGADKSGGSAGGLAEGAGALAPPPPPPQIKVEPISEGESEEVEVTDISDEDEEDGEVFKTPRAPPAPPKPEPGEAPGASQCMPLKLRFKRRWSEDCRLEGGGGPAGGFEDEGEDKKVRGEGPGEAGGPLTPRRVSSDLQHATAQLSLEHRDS
# In short: (§1)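 Sequencing on an Illumina NextSeq500 followed washing, crosslinking with 0.1% formaldehyde, proximity ligation (BsaI/T4 ligase, 1 h, 37 °C) and PCR amplification of pools that had been incubated for 30 min at room temperature with 200 nmole of a random double-stranded 16-mer DNA library in Tris/NaCl/DTT/glycerol buffer. Each pool held DNA-barcoded human transcription factors, expressed in yeast as GST fusions and captured on glutathione beads, plus a tag-only sample. Binding signal is a hexamer's read frequency for a factor divided by its frequency in the tag-only sample.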
# ETV3L = target: T2, ETV3L (Homo sapiens, UniProt Q6ZN32 1-361)
# T2 sequence: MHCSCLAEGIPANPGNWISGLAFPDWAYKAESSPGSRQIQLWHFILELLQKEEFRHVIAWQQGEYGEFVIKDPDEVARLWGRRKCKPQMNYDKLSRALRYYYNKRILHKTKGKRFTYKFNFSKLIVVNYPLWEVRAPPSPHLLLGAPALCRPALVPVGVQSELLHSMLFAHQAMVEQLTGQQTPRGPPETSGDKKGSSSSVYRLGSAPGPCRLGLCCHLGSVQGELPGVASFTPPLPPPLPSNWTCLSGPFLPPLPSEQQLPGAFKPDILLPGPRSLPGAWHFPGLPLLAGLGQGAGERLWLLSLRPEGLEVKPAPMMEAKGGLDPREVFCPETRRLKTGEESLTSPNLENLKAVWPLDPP
# In short: as §1
# ETS2 = target: T3, ETS2 (Homo sapiens, UniProt P15036 1-469)
# T3 sequence: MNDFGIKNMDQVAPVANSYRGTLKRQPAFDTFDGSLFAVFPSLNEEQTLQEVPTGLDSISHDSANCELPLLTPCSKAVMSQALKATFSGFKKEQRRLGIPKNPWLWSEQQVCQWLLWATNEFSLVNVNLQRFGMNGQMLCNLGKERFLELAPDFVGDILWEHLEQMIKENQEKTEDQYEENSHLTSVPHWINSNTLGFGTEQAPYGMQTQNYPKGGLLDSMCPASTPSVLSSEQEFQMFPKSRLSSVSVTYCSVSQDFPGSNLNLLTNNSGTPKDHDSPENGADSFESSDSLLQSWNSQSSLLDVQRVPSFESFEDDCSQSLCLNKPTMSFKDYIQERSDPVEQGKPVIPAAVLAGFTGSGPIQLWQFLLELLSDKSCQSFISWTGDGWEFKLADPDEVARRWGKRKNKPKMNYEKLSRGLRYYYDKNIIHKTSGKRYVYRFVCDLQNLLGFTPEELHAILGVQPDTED
# In short: as §1
# SPDEF = target: T4, SPDEF (Homo sapiens, UniProt O95238 1-335)
# T4 sequence: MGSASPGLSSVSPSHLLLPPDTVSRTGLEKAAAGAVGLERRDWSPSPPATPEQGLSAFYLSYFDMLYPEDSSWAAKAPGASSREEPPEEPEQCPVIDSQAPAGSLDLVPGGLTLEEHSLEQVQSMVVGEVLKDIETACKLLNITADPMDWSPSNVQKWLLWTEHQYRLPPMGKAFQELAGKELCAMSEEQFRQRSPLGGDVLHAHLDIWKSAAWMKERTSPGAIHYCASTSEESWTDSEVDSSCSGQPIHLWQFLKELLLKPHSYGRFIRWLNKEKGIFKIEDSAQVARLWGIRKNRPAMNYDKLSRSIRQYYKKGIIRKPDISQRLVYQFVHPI
# In short: as §1
# ETV7 = target: T5, ETV7 (Homo sapiens, UniProt Q9Y603 1-341)
# T5 sequence: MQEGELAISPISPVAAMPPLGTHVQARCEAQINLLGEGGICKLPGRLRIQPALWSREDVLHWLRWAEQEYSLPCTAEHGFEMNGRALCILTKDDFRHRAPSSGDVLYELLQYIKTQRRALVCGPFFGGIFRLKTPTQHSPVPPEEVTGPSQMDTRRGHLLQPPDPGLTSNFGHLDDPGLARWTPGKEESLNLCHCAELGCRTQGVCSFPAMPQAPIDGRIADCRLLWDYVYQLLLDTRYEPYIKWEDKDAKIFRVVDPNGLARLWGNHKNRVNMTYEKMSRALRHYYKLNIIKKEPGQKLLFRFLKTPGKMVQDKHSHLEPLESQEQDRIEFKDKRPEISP
# In short: as §1
# ELF5 = target: T6, ELF5 (Homo sapiens, UniProt Q9UKW6-2 1-255)
# T6 sequence: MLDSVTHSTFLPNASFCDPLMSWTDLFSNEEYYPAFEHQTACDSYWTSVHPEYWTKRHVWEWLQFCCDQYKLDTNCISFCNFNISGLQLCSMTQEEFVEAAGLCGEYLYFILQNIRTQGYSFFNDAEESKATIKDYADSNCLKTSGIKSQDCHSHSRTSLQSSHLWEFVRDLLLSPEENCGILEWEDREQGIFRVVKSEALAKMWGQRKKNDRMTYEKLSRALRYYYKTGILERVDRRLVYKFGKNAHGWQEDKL
# In short: as §1
# ETV3 = target: T7, ETV3 (Homo sapiens, UniProt P41162-2 1-143)
# T7 sequence: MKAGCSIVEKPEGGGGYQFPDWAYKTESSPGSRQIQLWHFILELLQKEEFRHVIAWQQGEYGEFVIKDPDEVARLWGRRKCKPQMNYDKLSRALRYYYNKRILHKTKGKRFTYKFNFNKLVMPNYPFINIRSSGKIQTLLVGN
# In short: as §1
# ETV6 = ETV6 (Homo sapiens, UniProt P41212 1-452)
# In short: as §1
# Chain of ETV6 (P41212 whole entry): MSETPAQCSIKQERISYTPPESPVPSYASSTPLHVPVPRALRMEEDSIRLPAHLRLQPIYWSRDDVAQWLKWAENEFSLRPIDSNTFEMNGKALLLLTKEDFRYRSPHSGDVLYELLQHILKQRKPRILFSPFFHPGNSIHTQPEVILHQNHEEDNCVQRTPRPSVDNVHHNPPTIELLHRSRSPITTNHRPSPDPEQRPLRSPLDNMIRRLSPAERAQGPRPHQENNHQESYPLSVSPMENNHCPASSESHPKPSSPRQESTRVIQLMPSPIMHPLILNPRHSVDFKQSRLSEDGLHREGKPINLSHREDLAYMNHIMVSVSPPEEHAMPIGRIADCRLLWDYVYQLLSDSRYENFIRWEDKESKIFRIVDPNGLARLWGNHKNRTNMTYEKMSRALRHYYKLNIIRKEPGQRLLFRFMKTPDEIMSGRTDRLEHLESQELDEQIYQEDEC
sequence,measurement,setting,value
CTTTAA,binding signal,ERF,"1.32 fold enrichment (6-mer frequency, TF over GST control)"
same,binding signal,ETV3L,"1.34 fold enrichment (6-mer frequency, TF over GST control)"
same,binding signal,ETS2,"1.33 fold enrichment (6-mer frequency, TF over GST control)"
same,binding signal,SPDEF,"1.28 fold enrichment (6-mer frequency, TF over GST control)"
same,binding signal,ETV7,"1.2 fold enrichment (6-mer frequency, TF over GST control)"
same,binding signal,ELF5,"1.32 fold enrichment (6-mer frequency, TF over GST control)"
same,binding signal,ETV3,"1.23 fold enrichment (6-mer frequency, TF over GST control)"
same,binding signal,ETV6,"1.23 fold enrichment (6-mer frequency, TF over GST control)"
TCCACC,binding signal,ERF,"1.25 fold enrichment (6-mer frequency, TF over GST control)"
same,binding signal,ETV3L,"1.22 fold enrichment (6-mer frequency, TF over GST control)"
same,binding signal,ETS2,"1.21 fold enrichment (6-mer frequency, TF over GST control)"
same,binding signal,SPDEF,"1.1 fold enrichment (6-mer frequency, TF over GST control)"
same,binding signal,ETV7,"1.12 fold enrichment (6-mer frequency, TF over GST control)"
same,binding signal,ELF5,"1.19 fold enrichment (6-mer frequency, TF over GST control)"
same,binding signal,ETV3,"1.29 fold enrichment (6-mer frequency, TF over GST control)"
same,binding signal,ETV6,"1.26 fold enrichment (6-mer frequency, TF over GST control)"
TCACCC,binding signal,ERF,"1.2 fold enrichment (6-mer frequency, TF over GST control)"
same,binding signal,ETV3L,"1.16 fold enrichment (6-mer frequency, TF over GST control)"
same,binding signal,ETS2,"1.13 fold enrichment (6-mer frequency, TF over GST control)"
same,binding signal,SPDEF,"1.23 fold enrichment (6-mer frequency, TF over GST control)"
same,binding signal,ETV7,"1.04 fold enrichment (6-mer frequency, TF over GST control)"
same,binding signal,ELF5,"1.07 fold enrichment (6-mer frequency, TF over GST control)"
same,binding signal,ETV3,"1.14 fold enrichment (6-mer frequency, TF over GST control)"
same,binding signal,ETV6,"1.05 fold enrichment (6-mer frequency, TF over GST control)"
CGATAG,binding signal,ERF,"1.17 fold enrichment (6-mer frequency, TF over GST control)"
same,binding signal,ETV3L,"1.07 fold enrichment (6-mer frequency, TF over GST control)"
same,binding signal,ETS2,"1.07 fold enrichment (6-mer frequency, TF over GST control)"
same,binding signal,SPDEF,"1.03 fold enrichment (6-mer frequency, TF over GST control)"
same,binding signal,ETV7,"1.15 fold enrichment (6-mer frequency, TF over GST control)"
same,binding signal,ELF5,"1.02 fold enrichment (6-mer frequency, TF over GST control)"
same,binding signal,ETV3,"1.17 fold enrichment (6-mer frequency, TF over GST control)"
same,binding signal,ETV6,"1.11 fold enrichment (6-mer frequency, TF over GST control)"
ACGGCT,binding signal,ERF,"1.16 fold enrichment (6-mer frequency, TF over GST control)"
same,binding signal,ETV3L,"1.23 fold enrichment (6-mer frequency, TF over GST control)"
same,binding signal,ETS2,"1.19 fold enrichment (6-mer frequency, TF over GST control)"
same,binding signal,SPDEF,"1.18 fold enrichment (6-mer frequency, TF over GST control)"
same,binding signal,ETV7,"1.03 fold enrichment (6-mer frequency, TF over GST control)"
same,binding signal,ELF5,"1.07 fold enrichment (6-mer frequency, TF over GST control)"
same,binding signal,ETV3,"1.11 fold enrichment (6-mer frequency, TF over GST control)"
same,binding signal,ETV6,"1.16 fold enrichment (6-mer frequency, TF over GST control)"
CTCAGT,binding signal,ERF,"1.11 fold enrichment (6-mer frequency, TF over GST control)"
same,binding signal,ETV3L,"1.18 fold enrichment (6-mer frequency, TF over GST control)"
same,binding signal,ETS2,"1.1 fold enrichment (6-mer frequency, TF over GST control)"
same,binding signal,SPDEF,"1.06 fold enrichment (6-mer frequency, TF over GST control)"
same,binding signal,ETV7,"1.12 fold enrichment (6-mer frequency, TF over GST control)"
same,binding signal,ELF5,"1.09 fold enrichment (6-mer frequency, TF over GST control)"
same,binding signal,ETV3,"1.24 fold enrichment (6-mer frequency, TF over GST control)"
same,binding signal,ETV6,"1.08 fold enrichment (6-mer frequency, TF over GST control)"
ATATTC,binding signal,ERF,"1.08 fold enrichment (6-mer frequency, TF over GST control)"
same,binding signal,ETV3L,"1.35 fold enrichment (6-mer frequency, TF over GST control)"
same,binding signal,ETS2,"1.2 fold enrichment (6-mer frequency, TF over GST control)"
same,binding signal,SPDEF,"1.26 fold enrichment (6-mer frequency, TF over GST control)"
same,binding signal,ETV7,"1.24 fold enrichment (6-mer frequency, TF over GST control)"
same,binding signal,ELF5,"1.31 fold enrichment (6-mer frequency, TF over GST control)"
same,binding signal,ETV3,"1.19 fold enrichment (6-mer frequency, TF over GST control)"
same,binding signal,ETV6,"1.32 fold enrichment (6-mer frequency, TF over GST control)"
CTAAAG,binding signal,ERF,"1.44 fold enrichment (6-mer frequency, TF over GST control)"
same,binding signal,ETV3L,"1.33 fold enrichment (6-mer frequency, TF over GST control)"
same,binding signal,ETS2,"1.32 fold enrichment (6-mer frequency, TF over GST control)"
same,binding signal,SPDEF,"1.26 fold enrichment (6-mer frequency, TF over GST control)"
same,binding signal,ETV7,"1.35 fold enrichment (6-mer frequency, TF over GST control)"
same,binding signal,ELF5,"1.33 fold enrichment (6-mer frequency, TF over GST control)"
same,binding signal,ETV3,"1.36 fold enrichment (6-mer frequency, TF over GST control)"
same,binding signal,ETV6,"1.23 fold enrichment (6-mer frequency, TF over GST control)"
